Compound activity: PubChem, several laboratories
NPR1 activator – GC-A (human) enzyme activation. P16066. HEK293 GC-A cells, cGMP TR-FRET, EC30 ANP; 0% at EC30 ANP, 100% saturating ANP. activation, % at 10 µM. 0.14% of 370,000 active. AID 1671463; in the data active = activation above about 40%
Target sequence (P16066 whole entry, looked up): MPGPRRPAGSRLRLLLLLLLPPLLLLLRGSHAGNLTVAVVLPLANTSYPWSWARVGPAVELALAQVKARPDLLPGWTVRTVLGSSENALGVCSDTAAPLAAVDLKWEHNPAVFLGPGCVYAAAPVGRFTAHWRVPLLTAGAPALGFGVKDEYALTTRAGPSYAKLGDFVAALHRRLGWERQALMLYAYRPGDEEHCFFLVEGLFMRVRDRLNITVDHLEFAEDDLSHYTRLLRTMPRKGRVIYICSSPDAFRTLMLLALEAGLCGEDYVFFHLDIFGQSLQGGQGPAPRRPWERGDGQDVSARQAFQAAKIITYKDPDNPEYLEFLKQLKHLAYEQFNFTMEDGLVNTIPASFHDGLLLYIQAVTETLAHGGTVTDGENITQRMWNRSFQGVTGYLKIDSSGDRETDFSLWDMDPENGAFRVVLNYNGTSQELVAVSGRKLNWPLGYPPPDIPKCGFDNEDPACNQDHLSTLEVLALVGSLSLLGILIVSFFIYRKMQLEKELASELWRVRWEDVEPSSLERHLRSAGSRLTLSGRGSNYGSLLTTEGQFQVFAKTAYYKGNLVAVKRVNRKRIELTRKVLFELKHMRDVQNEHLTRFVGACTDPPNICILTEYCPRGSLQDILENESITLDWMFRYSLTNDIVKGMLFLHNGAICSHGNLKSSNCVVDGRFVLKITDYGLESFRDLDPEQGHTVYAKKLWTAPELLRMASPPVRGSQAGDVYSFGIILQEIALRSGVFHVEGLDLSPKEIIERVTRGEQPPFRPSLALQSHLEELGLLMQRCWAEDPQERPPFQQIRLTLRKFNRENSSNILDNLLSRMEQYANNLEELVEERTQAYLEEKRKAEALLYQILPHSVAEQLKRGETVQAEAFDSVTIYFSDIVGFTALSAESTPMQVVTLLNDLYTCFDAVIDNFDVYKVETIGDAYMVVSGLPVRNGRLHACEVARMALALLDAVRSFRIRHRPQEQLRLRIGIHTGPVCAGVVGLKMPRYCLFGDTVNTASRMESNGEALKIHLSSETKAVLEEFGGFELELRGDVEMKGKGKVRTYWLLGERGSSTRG
MsrA act – bovine methionine sulfoxide reductase A activation | purified bovine MsrA, absorbance read-out | activation, % at 10.6 µM | 0.3% of 360,000 active; in the data active = activation above about 7.5%
GC-B act – GC-B (human) receptor activation. AID 1920062. 0.11% of 370,000 active. P20594. HEK293-GC-B cells, CNP EC30, cGMP TR-FRET; 0% at EC30 CNP, 100% saturating CNP. activation, % at 10 µM;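 active = activation at 10 µM reaching about 35% in either raw or pattern-adjusted values, limit read from the data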
MsrA inhibitor – bovine MsrA inhibition; 0.75% of 360,000 active; purified bovine MsrA, absorbance read-out; inhibition, % at 15.5 µM; in the data active = inhibition above about 4.5%
HTR2A ag – activates the mouse 5-HT2A serotonin receptor. P35363. CHO-K1 mHTR2A beta-arrestin complementation, luminescence; percent of 30 µM serotonin response. activation, % at 7.6 µM. 0.66% of 360,000 active. AID 624169;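 active = activation above a run cutoff, the mean activation of all tested compounds plus 3 SD, cut at about 14% in these data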
MOR ag counter – counter-screen for mouse HTR2A agonists: human mu opioid receptor agonists. shares compounds with HTR2A ag. U2OS OPRM1 beta-arrestin PathHunter, luminescence; DMSO 0%, DAMGO 9.3 µM 100%. activation, % at 9.3 µM. 5.3% of 2,300 active. AID 624380;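 active = mean activation above the mean of DMSO-only wells plus 3 SD, cut at about 0.5% in these data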
HTR2A ag conf – mouse HTR2A agonism confirmed. shares compounds with HTR2A ag. CHO-K1 PathHunter beta-arrestin recruitment, luminescence; DMSO 0%, 30 µM serotonin 100%. activation, % at 7.6 µM. 19% of 2,300 active;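 active = mean activation across triplicates above the hit threshold derived in the original primary screen, cut at about 15% in these data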
Each line names hits and unclear results; the compound was inactive in the other large screens (follow-up assays come after a bar, where shown). Sampled rows, rich in hits. Any-hit rate of the full collection: about 1.8%.

Cc1cccc(NS(=O)(=O)c2ccc(C)c(C(=O)NCC(c3cccs3)N3CCOCC3)c2)c1 (stereo not given)	none
O=C(Nc1ccc(Cl)cc1)Nc1nc(-c2ccccc2O)cs1	HTR2A ag 14 | MOR ag counter inactive | HTR2A ag conf inactive
CCOC(=O)CSC1=NN2CCS(=O)(=O)N=C2S1	none
COc1ccccc1/C=C/C(=O)NCC(=O)n1nc(C)cc1C	HTR2A ag 19 | MOR ag counter inactive | HTR2A ag conf inactive
C=CCn1cccc(C(=O)Nc2ccc(SC)cc2)c1=O	none
C#CC1c2ccccc2CCN1CC=C (stereo not given)	none (no result: MsrA act, HTR2A ag)
CC(C)(C)OC(=O)NCCc1nnc(SCc2c(Cl)cccc2Cl)o1	HTR2A ag 15 | MOR ag counter inactive | HTR2A ag conf inactive
COc1ccc(/C=N/N=C2/NC(=O)C(CC(=O)NC(N)=O)S2)cc1 (stereo not given)	none
COc1ccc2c(c1)C(O)C(CO)C(C(=O)O)C2 (stereo not given)	HTR2A ag 16 | MOR ag counter inactive | HTR2A ag conf inactive
COc1ccc(C(=O)N2CCN(C3CCCCC3)CC2)cc1OC	none
O=C(Nc1oc2ccccc2c(=O)c1-c1ccc2c(c1)OCO2)c1ccco1	HTR2A ag 14 | MOR ag counter inactive | HTR2A ag conf inactive
COc1ccc(/C=C2\NC(=O)C(C=NCc3ccccc3)=C2O)cc1	none
O=C(CCN1CCN(c2ccccc2)CC1)N/N=C/c1ccccc1OC(F)F	HTR2A ag 17.3 | MOR ag counter inactive | HTR2A ag conf 49.7
Cc1ccccc1OCC(=O)NCC(c1cccs1)N1CCOCC1 (stereo not given)	HTR2A ag 18.1 | MOR ag counter inactive | HTR2A ag conf inactive
O=C(c1cc(-c2ccc(Cl)cc2)nc2ccccc12)N1CCN(c2ncccn2)CC1	none (no result: MsrA act, MsrA inhibitor, HTR2A ag)
O=S(=O)(c1ccc(OCC(O)CN2CCN(c3ccccc3O)CC2)cc1)N1CCOCC1 (stereo not given)	HTR2A ag 19 | MOR ag counter inactive | HTR2A ag conf 46
CCC(=O)N(Cc1ccccc1)c1ccccc1C(=O)Nc1cc(OC)ccc1OC	none (no result: MsrA act, MsrA inhibitor, HTR2A ag)
CN=C1S/C(=C/c2cc(C)n(-c3cc(C)ccc3OC)c2C)C(=O)N1C	none (no result: MsrA act, MsrA inhibitor, HTR2A ag)
O=C(c1ccco1)N1CCN(Cc2ccccc2F)CC1	HTR2A ag 20.4 | MOR ag counter inactive | HTR2A ag conf 75.9
Cc1cc(C)n(-c2nnc(C)n2N)n1	HTR2A ag 18.0 | MOR ag counter inactive | HTR2A ag conf inactive
COc1ccc(CNC(=O)c2ccc(C(C)(C)C)cc2)cc1	none
Cn1cc([N+](=O)[O-])c(C(=O)N/N=C/c2ccc([N+](=O)[O-])cc2)n1	HTR2A ag 19.8 | MOR ag counter inactive | HTR2A ag conf 36.9
C=CCNC1CCC12CCC(c1ccccc1)CC2 (stereo not given)	none (no result: MsrA act, MsrA inhibitor, HTR2A ag)
O=C(C1CC(=O)N(c2ccc3c(c2)OCCO3)C1)N1CCN(S(=O)(=O)c2ccccc2F)CC1 (stereo not given)	HTR2A ag 18 | MOR ag counter inactive | HTR2A ag conf inactive
COC(=O)CSc1nnc(-c2cccs2)o1	none (no result: MsrA act, MsrA inhibitor, HTR2A ag)
CCOC(=O)[C@]12CCCC3=C1N(CCC3)C(=O)[C@@H](CC(=O)NCCCCc1ccccc1)C2	none (no result: MsrA act, MsrA inhibitor, HTR2A ag)
CCN1CCN(Cc2nnc(-c3ccc(C)cc3)o2)CC1	HTR2A ag 17.5 | MOR ag counter inactive | HTR2A ag conf inactive
CC(NCc1ccco1)C(=O)N1CCN(c2cccc(C(F)(F)F)c2)CC1 (stereo not given)	none (no result: MsrA act, MsrA inhibitor, HTR2A ag)
CC(C)(C)NC(=O)C(c1ccncc1)n1c(=O)c(-c2cc3ccccc3[nH]2)nc2ccccc21 (stereo not given)	none (no result: MsrA act)
COc1ccc(NC2CCCN(C(=O)Cn3ccc(C)n3)C2)cc1OC (stereo not given)	HTR2A ag 15 | MOR ag counter inactive | HTR2A ag conf inactive
COC(=O)c1cc(=O)nc(NN=Cc2ccc(OC)cc2)s1	HTR2A ag 17 (no result: NPR1 activator, GC-B act, MsrA inhibitor) | MOR ag counter inactive | HTR2A ag conf inactive
Cc1c(NS(=O)(=O)c2cc(C(=O)N3CCCC(C)C3)ccc2Cl)c(=O)n(-c2ccccc2)n1C (stereo not given)	none
O=C(Nc1cccnc1)c1cc(-c2ccccc2)on1	none
Cc1ccc(-n2c(SCC(=O)Nc3ccc(S(=O)(=O)Nc4cc(C)nc(C)n4)cc3)nnc2-c2ccncc2)cc1	none (no result: MsrA act, MsrA inhibitor, HTR2A ag)
O=C(Nc1ccn(CCCN2CCN(c3ncccn3)CC2)c(=O)n1)OCc1ccccc1	HTR2A ag 25 | MOR ag counter inactive | HTR2A ag conf 29
NC(=S)NN=C1C=CCCC1	HTR2A ag 19 | MOR ag counter inactive | HTR2A ag conf inactive
Cc1ccc(C2=CCN(C)C(=O)N2c2ccc(Br)cc2)cc1	none (no result: MsrA act, MsrA inhibitor, HTR2A ag)
O=[N+]([O-])c1cccc(-c2ccc(/C=N/NC(=S)NCc3ccco3)o2)c1	HTR2A ag 20 | MOR ag counter inactive | HTR2A ag conf inactive
CC(/C=N/Nc1nc(N2CCCCC2)nc(N2CCCCC2)n1)=C\c1ccccc1	none
CCC(=O)c1ccc(OCC(=O)OCc2csc(CC(=O)Nc3ccccc3C)n2)cc1	HTR2A ag 19 | MOR ag counter inactive | HTR2A ag conf inactive
O=C(Nc1ccc(C(=O)O)cc1)/C(=C\c1ccc2c(c1)OCO2)NC(=O)c1ccccc1	none
CCOC(=O)C(=CNc1ncccc1C)C(=O)OCC	HTR2A ag 22.9 | MOR ag counter inactive | HTR2A ag conf inactive
COc1ccc(CN(C)C(=O)c2ccc(NS(=O)(=O)c3ccc4[nH]c(=O)[nH]c4c3)cc2)c(OC)c1OC	none
c1csc(C(c2nnnn2C2CCCCC2)N2CCN(c3nc4ccccc4s3)CC2)c1 (stereo not given)	HTR2A ag 15 | MOR ag counter inactive | HTR2A ag conf inactive
O=C(c1ccco1)N1CCN(Cc2c(F)cccc2Cl)CC1	none
Nc1nn(-c2ccccc2)c(N)c1N=Nc1ccccc1	none
CC(C)C[C@H]1COc2cc(Br)ccc2S(=O)(=O)N1Cc1cn(CCC2OCCO2)nn1	none (no result: MsrA act, MsrA inhibitor, HTR2A ag)
Cn1c(=O)[nH]c(=O)c2c1nc(N1CCCC1)n2CCO	HTR2A ag 22.0 | MOR ag counter inactive | HTR2A ag conf inactive
CCC(c1nnnn1-c1ccc2c(c1)OCCO2)N1CCN(C/C=C/c2ccccc2)CC1 (stereo not given)	HTR2A ag 20 | MOR ag counter inactive | HTR2A ag conf 62
COc1cc(CN2CCN(Cc3c[nH]c4ccccc34)CC2CCO)cc(OC)c1 (stereo not given)	HTR2A ag 19 | MOR ag counter inactive | HTR2A ag conf inactive
Cc1ccccc1-n1c(=O)cc(N2CCN(C(=O)c3ccco3)CC2)[nH]c1=O	HTR2A ag 24.2 | MOR ag counter inactive | HTR2A ag conf inactive
CCN(CC)C(=O)CC[C@H]1CC[C@]2(CCCN(Cc3cccc4ccccc34)C2)O1	none (no result: MsrA act, MsrA inhibitor, HTR2A ag)
Cc1cccn2c(=O)nc(SCC(=O)NCc3ccccc3)nc12	HTR2A ag 15 | MOR ag counter inactive | HTR2A ag conf inactive
